# Assay results as given in PubChem BioAssay (NCI).
# Compounds without any hit were thinned out: in the full panel of roughly 79,000, 15% have a hit. Values without a mark were called inactive. Calls of active or inactive are those of the source. No stated cut-off is given here; in the data, active means growth inhibition above about 70%; inactive means the rest.
# Tests used:
# [1] = NCI Yeast Anticancer Drug Screen. Data for the rad50 strain (AID 155);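 further: 0% = growth of vehicle-only cultures of the same strain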; settings: S. cerevisiae rad50 strain growth inhibition; at 50.0 µM; stronger effect = higher value
# In short: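 Growth of the mutant yeast was measured after compound exposure and referenced to vehicle-treated cultures.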
# [2] = NCI Yeast Anticancer Drug Screen. Data for the mec2-1 strain (AID 157); settings: S. cerevisiae mec2-1 strain, at 50.0 µM, stronger effect = higher value
# In short: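 Each compound was tested on mec2-1 yeast, a strain altered in DNA damage repair or cell cycle control. Growth inhibition is reported relative to vehicle.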
# [3] = NCI Yeast Anticancer Drug Screen. Data for the sgs1 mgt1 strain (AID 161);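 further: 0% = growth of cultures given vehicle only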; settings: S. cerevisiae sgs1 mgt1 strain, at 50.0 µM, stronger effect = higher value
# In short: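 Mutant yeast exposed to compound; growth scored against vehicle-only wells.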
# [4] = NCI Yeast Anticancer Drug Screen. Data for the cln2 rad14 strain (AID 165);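 further: 0% = growth equal to vehicle treated cultures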; settings: S. cerevisiae cln2 rad14 strain, at 50.0 µM, stronger effect = higher value
# In short: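 Test compounds were added to cln2 rad14 yeast cultures; inhibition of growth was then determined by comparison with vehicle treatment.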
# [5] = NCI Yeast Anticancer Drug Screen. Data for the bub3 strain (AID 167); settings: S. cerevisiae bub3 mutant strain, at 50.0 µM, stronger effect = higher value
# In short: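 Whole-cell yeast assay. The mutant strain was incubated with compounds, and growth inhibition was determined by comparison with vehicle-treated cells.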
# [6] = NCI Yeast Anticancer Drug Screen. Data for the mlh1 rad18 strain (AID 175); settings: S. cerevisiae mlh1 rad18 strain growth inhibition; at 50.0 µM; stronger effect = higher value
# In short: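 Inhibition values reflect reduced growth of mutant yeast versus vehicle-treated controls following compound exposure; the mutations affect DNA damage repair.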
SMILES,growth inhibition [1] [%],growth inhibition [2] [%],growth inhibition [3] [%],growth inhibition [4] [%],growth inhibition [5],growth inhibition [6] [%]
COC(=O)c1cc(OC)c(O)c(OC)c1,-1.3,-0.4,16.6,-12.3,4.05%,-19.9
CNC(=O)C1CCC(=O)N1Cc1c[nH]c2ccccc12 (configuration not stated),-4.6,-8.65,-1.75,2.25,8.75%,-5.45
CC(=NCCN=C(C)c1ccccc1O)c1ccccc1O.[Cu],-17.9,-8.05,2.25,-23.6,-6.15%,-8.55
O=C1c2ccccc2Cc2ccc(O)cc21,47.1,21.3,11.1,10.3,11.8%,10.8
CNC(=O)Nc1ccc(C(=O)OCC(C)C)cc1,6.4,8.7,12.9,-34.1,-22.1%,7.45
CCC1(c2ccccc2)CCCC/C1=N/NC(N)=O (configuration not stated),2.55,-16.6,-0.8,2.2,-6.05%,-8.7
CC(C)=NNC(=O)c1ccc([N+](=O)[O-])cc1,9.35,0.95,2.1,5.1,3.65%,10.4
CC(=O)SC12CCCN1C(=O)C1(SC(C)=O)CCCN1C2=O (configuration not stated),40.5,26.4,45.2,-28.9,3.3%,37
Cc1cc2sc(C)[n+](CCCOS(=O)(=O)[O-])c2cc1C,-22.6,-23.9,-40,36.3,-0.95%,-35.9
CCOC(=O)c1[nH]n(-c2ccccc2)c(=O)c1C=NC(C)=S,-32.2,-25.6,-16.6,7.1,-12%,-18.9
CC(=O)NNc1nc(C)c(C(=O)NNC(=O)C(=O)Nc2c(Cl)cc([N+](=O)[O-])cc2Cl)s1,41.2,22.9,45.7,29,42.7%,18.9
COc1cccc(/C(C#N)=N/NC(=O)c2nc[nH]c2C)c1,9.5,8.9,19.8,10.9,13.1%,8.95
CCOC(=O)C(C)(C)C(=O)Nc1ccccc1,5.2,-7.6,-3.6,24.9,3.6%,5.7
Cc1ccc(C)c2c1CCc1cc3ccccc3nc1-2,26.4,-7.5,11.8,7.9,30.2%,13.8
C=CC1C(C(=O)Nc2ccccc2)CN1C (configuration not stated),7.1,14.4,-4.15,18.3,10.9%,-3.4
CC(=O)NNc1nc(C)c(C(/C=C/c2ccccc2O)=N/NC(=O)c2ccncc2)s1,6.9,5.5,16.1,26.6,17.5%,22.2
CC(=O)NC(CCc1ccccc1)C(=O)O (configuration not stated),16.1,32.4,0.9,24.9,40.8%,13.8
C=CCC(C#N)C1=CCCCC1 (configuration not stated),-6.85,-26.6,-12.4,-4.3,-23.6%,-5.75
c1ccc2c(c1)ccc1cccc[n+]12,-25.4,-7.75,-13,-12.4,-16.7%,-36.6
[O-][n+]1c2ccccc2[n+]([O-])c2cc(O)ccc21,20.4,-4.05,12.7,-1.3,17.1%,50.8
CC(=O)Nc1ccc(S(=O)(=O)c2ccc(NC(C)=O)s2)s1,-6.05,-1.3,-4.1,-15.4,-15.3%,-18.9

SMILES,growth inhibition [1] [%],growth inhibition [2] [%],growth inhibition [3] [%],growth inhibition [4] [%],growth inhibition [5],growth inhibition [6] [%]
Cc1cc(=O)c(CO)n[nH]1,8.75,15.2,3.7,6.8,3.45%,19.5
CCCCC(CN(C)C)C(=O)/C=C/c1ccccc1 (configuration not stated),23.2,2.9,32.9,-0.7,17.4%,27.8
Cc1ccc(/C=C/C(=O)C(C)(C)CN2CCCCC2)cc1,35.6,-9.05,25.1,14.3,10%,17.9
O=c1[nH]c2cccnc2[nH]c1=O,-8,-44,-32.8,4,-32.5%,-2.05
O=C(O)C1CCN(C(=O)Cc2c3ccccc3cc3ccccc23)CC1,20.9,3.9,-3.45,-2.5,-6.85%,22.7
Cc1cccc2c1C1c3ccccc3C(=O)CC1CC2=O (configuration not stated),14.9,30,22.9,25.7,11%,35.2
O=C(O)/C(=C\c1cc2c(cc1[N+](=O)[O-])OCO2)c1ccccc1,3.8,-5.35,6.8,-41,-22.9%,17.9
O=C(O)c1cc(C(=O)O)cc(N(CCO)CCO)c1,-19.1,-6.45,-6.8,-17.6,21.8%,-14.2
CC(C)(C)N/N=C(\C(=O)Nc1cccc(Cl)c1)C1C(=O)Nc2ccccc2S1=O (configuration not stated),-31.1,-43.8,-24.6,10.7,-11.2%,8.75
Cc1ccc(NC(=O)C2C(=O)N(c3ccc(C)c(C)c3)C(=O)C2N=N)cc1C (configuration not stated),7.9,34.8,26.6,-41.8,0.35%,44.9
O=S(=O)(Cl)c1cc(Cl)ccc1Cl,24.8,-19.8,-17.1,-72.2,-3.6%,-4.1
NC1=NC(c2ccccc2)C2=C(N1)C(=O)N(Cc1ccccc1)C2 (configuration not stated),5.65,-6.25,-0.8,-18.9,-16.8%,3.15
O=C(/C=C/c1ccco1)c1ccc(NCc2nc3ccccc3[nH]2)cc1,40.2,-7,41.5,33.9,13.8%,25.8
COC(=O)NC1=Nc2ccccc2N(C(=O)Oc2ccccc2)S1,7.8,0.6,26.4,23.6,83.2% (active),33.9
CCOC(=O)/C=C(\N)c1ccccc1,-7.8,-13.2,-15.6,-43.8,-30.4%,-6.8
CCOC(=O)C(C)(/C=N/NS(=O)(=O)c1ccc(C)cc1)c1ccccc1 (configuration not stated),5.2,10.7,9.15,5.7,15.9%,14.3
CC(=O)Nc1ccc[n+](C)c1,0.65,17.9,-6.9,-3.3,33.3%,-1.95
CN(C)CCOc1c(Cc2ccccc2)ccc2cccnc12,-1.65,5.15,3.05,-2.9,1%,5.05
NC(=O)C1=C(O)C(=O)NC1=O,1.6,1.55,8.9,-29.8,7.05%,-5.1
CCCCCCCCCCNC(=O)C(OC(C)=O)C(OC(C)=O)C(OC(C)=O)C(COC(C)=O)OC(C)=O (configuration not stated),29.4,12.6,19.3,32.1,10.2%,40.4
CCC(CO)(CO)[N+](=O)[O-],10.2,-2,-20.5,5,16.8%,7.25
